Test results from PubChem BioAssay (NCATS).
Results filed as inconclusive are left out. Calls of active or inactive are those of the source. The call rests on the fitted dose curve; in most records, active means well fitted cell-killing curve with a large enough effect; inconclusive means small, poorly fitted or top-dose-only effect, or effect the other way; inactive means no such curve, though single readings can be large or run the other way.

How the values were obtained:
[1] = Quantitative High-Throughput drug screen in 47 multiple myeloma cell lines against the NCATS MIPE library collection: OCIMY1_PLB cell viability assay (AID 1918979); further: nearly all actives have a fitted effect of over 35% in size
Procedure, shortened: (§1)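 500 cells/well per myeloma line exposed to pinned MIPE 4.0 compounds for 48 h at 37 °C, 5% CO2. Viability read as ATP by CellTiter-Glo luminescence, normalised to DMSO-only (100%) and media-only (0%) wells.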

[2] = Quantitative High-Throughput drug screen in 47 multiple myeloma cell lines against the NCATS MIPE library collection: MM1S_ATCC cell viability assay (AID 1918980); further: nearly all actives have a fitted effect of over 45% in size
Procedure, shortened: as §1

[3] = Quantitative High-Throughput drug screen in 47 multiple myeloma cell lines against the NCATS MIPE library collection: LP1_DSMZ cell viability assay (AID 1918982); further: nearly all actives have a fitted effect of over 35% in size
Procedure, shortened: as §1

[4] = Quantitative High-Throughput drug screen in 47 multiple myeloma cell lines against the NCATS MIPE library collection: L363_DSMZ cell viability assay (AID 1918984); further: nearly all actives have a fitted effect of over 40% in size
Procedure, shortened: as §1

[5] = Quantitative High-Throughput drug screen in 47 multiple myeloma cell lines against the NCATS MIPE library collection: KMS34_JCRB cell viability assay (AID 1918985); further: nearly all actives have a fitted effect of over 40% in size
Procedure, shortened: as §1

[6] = Quantitative High-Throughput drug screen in 47 multiple myeloma cell lines against the NCATS MIPE library collection: OCIMY7_PLB cell viability assay (AID 1918987); conditions: OCI-MY7 myeloma viability, CellTiter-Glo ATP, 48 h; viability (% of DMSO): at 45.8 µM (top of the series); further: nearly all actives have a fitted effect of over 65% in size
Procedure, shortened: as §1

[7] = Quantitative High-Throughput drug screen in 47 multiple myeloma cell lines against the NCATS MIPE library collection: OCIMY5_PLB cell viability assay (AID 1918988); further: nearly all actives have a fitted effect of over 65% in size
Procedure, shortened: as §1

[8] = Quantitative High-Throughput drug screen in 47 multiple myeloma cell lines against the NCATS MIPE library collection: OPM1_PLB cell viability assay (AID 1918989); further: nearly all actives have a fitted effect of over 40% in size
Procedure, shortened: as §1

[9] = Quantitative High-Throughput drug screen in 47 multiple myeloma cell lines against the NCATS MIPE library collection: SKMM1_PLB cell viability assay (AID 1919863); conditions: SKMM1 myeloma viability, CellTiter-Glo ATP, 48 h; viability: stronger effect = lower value; further: nearly all actives have a fitted effect of over 35% in size
Procedure, shortened: as §1

[10] = Quantitative High-Throughput drug screen in 47 multiple myeloma cell lines against the NCATS MIPE library collection: XG6_PLB cell viability assay (AID 1919865); further: nearly all actives have a fitted effect of over 40% in size
Procedure, shortened: as §1

[11] = Quantitative High-Throughput drug screen in 47 multiple myeloma cell lines against the NCATS MIPE library collection: XG1_PLB cell viability assay (AID 1919866); further: nearly all actives have a fitted effect of over 35% in size
Procedure, shortened: as §1

[12] = Quantitative High-Throughput drug screen in 47 multiple myeloma cell lines against the NCATS MIPE library collection: VP6_DJ cell viability assay (AID 1919867); further: nearly all actives have a fitted effect of over 40% in size
Procedure, shortened: as §1

[13] = Quantitative High-Throughput drug screen in 47 multiple myeloma cell lines against the NCATS MIPE library collection: UTMC2_PLB cell viability assay (AID 1919868); conditions: CellTiter-Glo ATP luminescence, 48 h; viability (% of DMSO control): at 45.8 µM (top of the series); further: nearly all actives have a fitted effect of over 55% in size
Procedure, shortened: as §1

[14] = Quantitative High-Throughput drug screen in 47 multiple myeloma cell lines against the NCATS MIPE library collection: PE2_PLB cell viability assay (AID 1919869); further: nearly all actives have a fitted effect of over 35% in size
Procedure, shortened: as §1

[15] = Quantitative High-Throughput drug screen in 47 multiple myeloma cell lines against the NCATS MIPE library collection: PCM6_Riken cell viability assay (AID 1919870); further: nearly all actives have a fitted effect of over 30% in size
Procedure, shortened: as §1

[16] = Quantitative High-Throughput drug screen in 47 multiple myeloma cell lines against the NCATS MIPE library collection: KMS28PE_JCRB cell viability assay (AID 1918983); further: nearly all actives have a fitted effect of over 35% in size
Procedure, shortened: as §1

[17] = Quantitative High-Throughput drug screen in 47 multiple myeloma cell lines against the NCATS MIPE library collection: RPMI8226_ATCC cell viability assay (AID 1919871); further: nearly all actives have a fitted effect of over 30% in size
Procedure, shortened: as §1

[18] = Quantitative High-Throughput drug screen in 47 multiple myeloma cell lines against the NCATS MIPE library collection: OPM2_DSMZ cell viability assay (AID 1919872); further: nearly all actives have a fitted effect of over 30% in size
Procedure, shortened: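 Luminescent ATP measurement with CellTiter-Glo gives viability, scaled between DMSO-only wells (100%) and media-only wells (0%). Cells, 500 per well, faced library compounds for 48 hours at 37C.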

[19] = Quantitative High-Throughput drug screen in 47 multiple myeloma cell lines against the NCATS MIPE library collection: MM1R_ATCC cell viability assay (AID 1918981); further: nearly all actives have a fitted effect of over 35% in size
Procedure, shortened: as §1

[20] = Quantitative High-Throughput drug screen in 47 multiple myeloma cell lines against the NCATS MIPE library collection: U266_ATCC cell viability assay (AID 1919864); further: nearly all actives have a fitted effect of over 35% in size
Procedure, shortened: as §1
Potency means the concentration at half of the fitted maximal effect.

CC(=O)O[C@@]12CO[C@H]1C[C@H](O)[C@@]1(C)C(=O)[C@H](O)C3=C(C)[C@@H](OC(=O)C(O)[C@@H](NC(=O)OC(C)(C)C)c4ccccc4)C[C@@](O)([C@@H](OC(=O)c4ccccc4)[C@@H]21)C3(C)C (stereo partly specified)
inactive: Potency [1] | Potency [2] | Potency [3] | Potency [4] | Potency [5] | Potency [6] | Potency [7] | Potency [8] | viability [9] 60% | Potency [10] | Potency [11] | Potency [12] | Potency [13] | Potency [14] | Potency [15]

OC[C@H]1OC(O)C[C@@H](O)[C@H]1O (stereo partly specified)
inactive: Potency [1] | Potency [2] | Potency [3] | Potency [16] | Potency [4] | Potency [5] | viability [9] 120% | Potency [11] | Potency [13] | Potency [14] | Potency [15] | Potency [17] | Potency [18]

CCC(C=C[C@@H]1OC(=O)C=C[C@H]1C)=C[C@H](C)CC=CC(C)=C[C@@H](C)C(=O)[C@@H](C)[C@H](O)[C@@H](C)CC(C)=CC(=O)O
active: Potency [1] 27.7 nM | Potency [19] 9.8 nM | Potency [3] 27.7 nM | Potency [16] 24.7 nM | Potency [4] 7.8 nM | Potency [5] 22 nM | Potency [6] 39.2 nM | Potency [7] 9.8 nM | Potency [8] 31.1 nM | Potency [9] 22 nM | Potency [20] 24.7 nM | Potency [10] 15.6 nM | Potency [11] 24.7 nM | Potency [12] 13.9 nM | Potency [13] 17.5 nM | Potency [14] 19.6 nM | Potency [15] 9.8 nM | Potency [17] 31.1 nM | Potency [18] 27.7 nM

CNC(=O)Nc1ccc(-c2nc(N3CC4CCC(C3)O4)c3cnn(C4CCC5(CC4)OCCO5)c3n2)cc1
active: Potency [1] 935 nM | Potency [2] 14.8 nM | Potency [16] 3.7 nM | Potency [5] 18.7 nM | Potency [6] 3720 nM | Potency [7] 833 nM | Potency [8] 11.8 nM | Potency [9] 16.6 nM | Potency [20] 14.8 nM | Potency [15] 66.2 nM | Potency [18] 20.9 nM

Cn1cc(-c2ccc3ncc(Cc4ccc5ncccc5c4)n3n2)cn1
inactive: Potency [1] | Potency [2] | Potency [3] | Potency [16] | Potency [5] | Potency [8] | Potency [17] | Potency [18]
active: Potency [15] 13200 nM

COc1ccc(C(C)=O)c(O)c1
inactive: Potency [1] | Potency [3] | Potency [16] | Potency [5] | Potency [7] | viability [9] 112% | Potency [14] | Potency [15] | Potency [18]
active: Potency [2] 4690 nM | Potency [10] 18700 nM

O=[N+]([O-])c1cn2c(n1)OC[C@@H](OCc1ccc(OC(F)(F)F)cc1)C2
active: Potency [2] 2640 nM | Potency [20] 18700 nM
inactive: Potency [1] | Potency [3] | Potency [5] | Potency [7] | Potency [8] | Potency [10] | Potency [11] | Potency [15] | Potency [17] | Potency [18]

N[C@H]1CN(c2c(F)cc3c(=O)c(C(=O)O)cn(C4C[C@@H]4F)c3c2Cl)CC12CC2 (stereo partly specified)
active: Potency [7] 20900 nM
inactive: Potency [1] | Potency [2] | Potency [3] | Potency [4] | Potency [6] | Potency [8] | Potency [10] | Potency [11] | Potency [12] | Potency [15]

CC(C)OC(=O)[C@H](C)N[P@](=O)(OC[C@H]1O[C@@H](n2ccc(=O)[nH]c2=O)[C@](C)(F)[C@H]1O)Oc1ccccc1
inactive: Potency [1] | Potency [2] | Potency [3] | Potency [5] | viability [9] 127% | Potency [20] | Potency [15] | Potency [17] | Potency [18]

CN[C@H](CC(C)C)C(=O)N[C@H]1C(=O)N[C@@H](CC(N)=O)C(=O)N[C@@H]2C(=O)N[C@H]3C(=O)N[C@H](C(=O)N[C@H](C(=O)O)c4cc(O)cc(O)c4-c4cc3ccc4O)[C@H](O)c3ccc(c(Cl)c3)Oc3cc2cc(c3O[C@@H]2O[C@H](CO)[C@@H](O)[C@H](O)[C@@H]2O[C@H]2C[C@](C)(N)[C@H](O)[C@H](C)O2)Oc2ccc(cc2Cl)[C@H]1O
active: Potency [10] 18700 nM
inactive: Potency [1] | Potency [19] | Potency [3] | Potency [16] | Potency [5] | Potency [7] | viability [9] 122% | Potency [11] | Potency [14] | Potency [18]

Cc1ccccc1C(=O)Nc1ccc(C(=O)N2CCCC(O)c3cc(Cl)ccc32)c(C)c1 (stereo unspecified)
active: Potency [3] 18700 nM | Potency [11] 14800 nM
inactive: Potency [1] | Potency [19] | Potency [16] | Potency [5] | Potency [8] | viability [9] 139% | Potency [20] | Potency [17] | Potency [18]

C[C@@H]1[C@H](C)CC[C@]2(C(=O)O)CC[C@]3(C)C(=CC[C@@H]4[C@@]5(C)C[C@@H](O)[C@H](O)[C@@](C)(CO)[C@H]5CC[C@]43C)[C@@H]12
inactive: Potency [1] | Potency [19] | Potency [3] | Potency [16] | Potency [5] | Potency [7] | Potency [8] | Potency [10] | Potency [11] | Potency [12] | Potency [13] | Potency [14] | Potency [15] | Potency [18]
